Compounds with a hit are over-represented: about 1.5% of the library has one in this group of screens.
dFosB activator – activators of delta FosB homodimer, primary screen, biochemical, fluorescence polarization, TAMRA-CDK5 oligo, single point. Protein FosB (Mus musculus), P13346. purified delta FosB; percent of positive-control signal above neutral wells. activation, % at 25 µM. 0.99% of 340,000 active. AID 493131, 2011;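 active means mean activation above about 17%, with every replicate also reaching it, limit read from the data, passing the limit was not always enough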
RAD52 inh – RAD52 DNA annealing inhibitors, primary screen, biochemical, FRET, single point, set 2 | inhibition, % at 18.7 µM | AID 651710, 2012 | recombinant RAD52 DNA annealing, FRET fluorescence | DNA repair protein RAD52 homolog (Homo sapiens), P43351 | 0.46% of 360,000 active;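 active means every replicate showing at least 50% inhibition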
F508del corr – F508del CFTR correction, initial screen, CFBE line, single point. 0.36% of 350,000 active. CFBE cells, YFP halide quenching; stimulated with forskolin plus potentiator P3; % fluorescence drop versus neutral controls. activity (quench increase), % at 7.58 µM;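 active means mean added fluorescence quench of at least 8% versus neutral control, with both replicates also reaching 8%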;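 further: cells transiently co-express mutant CFTR-F508del with the halide-sensitive YFP; corrector assay measuring rescue of mutant channel to the surface after 24 h compound exposure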
RAD54 inh – inhibitors of human RAD54 branch migration, primary screen, biochemical, fluorescence, single point | inhibition, % at 10.4 µM | 0.14% of 360,000 active | DNA repair and recombination protein RAD54-like (Homo sapiens), Q92698 | RAD54 Holliday junction branch migration, FAM/BHQ fluorescence | AID 602329, 2012;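 active means mean normalized replicate activity at least 40 and at least half of replicates scoring 40 or more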;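 further: 0% = median of neutral control wells and 100% = median of positive control wells; inhibitors cause a drop in the FAM fluorescence signal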
PvdQ inh – P. aeruginosa PvdQ acylase inhibitors, primary screen, biochemical, fluorescence, plate reader and imaging, single point; 0.063% of 340,000 active; purified PvdQ acylase; PvdQ acylase [Pseudomonas aeruginosa LESB58]; inhibition, % at 10 µM; in the data active means inhibition above about 30%, passing the limit was not always enough;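 further: 0% = vehicle neutral wells and 100% = reference inhibitor wells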
N-glyco inh – increase of ERlucT glycosylation luciferase signal, primary screen, N-linked glycosylation inhibitor project, D54 ERlucT cells, luminescence, set 2 | D54 ERlucT glycosylation luciferase reporter, 24 h; percent of 100 nM tunicamycin response | reporter increase, % at 12.5 µM | 0.23% of 360,000 active | AID 588692, 2011;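 active means mean luciferase reporter signal, scaled so untreated is 0 and the glycosylation-blocking control 100, at or above a set limit in every replicate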;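 further: luciferase carries N-glycosylation sites so blocking glycosylation raises the light; 0% = median of neutral control wells and 100% = median of 100 nM tunicamycin wells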
Active calls of the source: *; . = no result shown.

SMILES	dFosB activator	RAD52 inh	F508del corr	RAD54 inh	PvdQ inh	N-glyco inh
N#Cc1ccc(-c2ccc(C3[C@@H]4CN(C(=O)C5CCCC5)C[C@H]3N4)cc2)cc1 (stereo partly specified)	.	-7	1	.	.	.
CCOC(=O)/C(=C\c1ccccc1)C(=O)c1cc(C(C)=O)c(Nc2ccccc2)s1	-14	.	.	9	-4	35*
COc1ccccc1C(=O)NC(=S)/C=C1/N(C)c2ccccc2C1(C)C	0	-37	10.0*	.	5	-4
Cc1c(-c2cccc(Cl)c2)nc2ccccc2c1C(=O)OC/C(O)=C(\C#N)c1nc2ccccc2[nH]1	-7	-128	-1	4	-8	63*
CO[C@H]1CN(C)C(=O)c2ccc(NC(=O)c3ccccc3F)cc2OC[C@H](C)N(C(C)=O)C[C@@H]1C	.	9	-3	2	.	.
CC(=O)c1cccc(NC(=O)CSc2ncc(C(=O)Nc3ccccc3)c(=O)n2C)c1	1	-12	1	5	-5	30*
CCOC(=O)c1cc2[nH]c3ccccc3c2[n+](-c2ccc([N+](=O)[O-])cc2)c1C	3	.	.	.	-8	15
COc1ccc(OC)c(Nc2nc(-c3c(C)nc4ncccn34)cs2)c1	-18	-7	-1	15	-7	42*
COc1ccc(NC(=O)N(C)C[C@H]2Oc3ccc(NS(=O)(=O)c4ccc(F)cc4)cc3CC(=O)N([C@@H](C)CO)C[C@H]2C)cc1	.	9	0	.	.	.
COc1ccc(OC)c(N(CC(=O)Nc2ccc(NC(C)=O)cc2)S(C)(=O)=O)c1	0	6	0	-18	-14	3
COc1ccc2c(c1)CC[C@@H]1[C@@H]2CC[C@]2(C)[C@@H](C(C)=O)C[C@@H]12	-5	-6	0	-5	-6	0
Cc1ccc(S(=O)(=O)Nc2ccc3c(c2)C(=O)N([C@H](C)CO)C[C@@H](C)[C@H](CN(C)C(=O)C2CCCCC2)OCCCC[C@H](C)O3)cc1	.	25	-2	-2	.	.
COc1ccc(/C=C/C(=O)c2ccc(Cl)s2)cc1O	-9	.	.	5	-12	28*
CCN(CC)CCNC(=O)C(=O)Nc1ccc2c(c1)N(S(=O)(=O)c1cccs1)CCC2	-10	-4	-4	9	-8	-2
COc1cc2c(-c3ccccc3)c(C)oc2cc1/C=N/NC(N)=S	1	-22	8.1*	6	-14	0
N#Cc1cccc(-c2ccc(C3[C@@H]4CN(C(=O)Nc5ccc6c(c5)OCO6)C[C@H]3N4)cc2)c1 (stereo partly specified)	.	55*	-1	.	.	.
Cc1noc(C)c1COc1ccc(C(=O)N2CCN(S(=O)(=O)c3ccc(F)cc3)CC2)cc1	-6	-10	26*	-3	-16	-1
CNC(=O)C[C@H]1CC[C@@H]2[C@H](COc3ccc(NC(=O)c4ccc(F)c(F)c4)cc3C(=O)N2C)O1	.	12	0	-7	.	.
O=C(NC[C@H]1[C@H](c2ccccc2)[C@H](CO)N1CC1CCCC1)c1ccccc1	.	5	3	3	.	.
CN1CCCCN2[C@H](CO)[C@@H](c3ccc(C#Cc4ccccc4F)cc3)[C@@H]2C1	.	69*	-8	9	.	.
CO[C@H]1CN(C)C(=O)c2cc(NC(=O)Nc3c(C)noc3C)ccc2OC[C@H](C)N(CC2CC2)C[C@@H]1C	.	2	1	-8	.	.
C[C@H]1CN([C@@H](C)CO)C(=O)c2cc(-c3ccncc3)cnc2O[C@H]1CN(C)C(=O)c1ccc(F)cc1	.	12	-2	2	.	.
CN1CCN(C(=O)C2=C[C@H](c3ccc(Br)cc3)C[C@H](OCc3ccc(CO)cc3)O2)CC1	.	3	0	.	.	.
CC(C)NC(=O)Nc1ccc2c(c1)CC(=O)N([C@H](C)CO)C[C@H](C)[C@@H](CN(C)C(=O)Nc1ccc3c(c1)OCO3)O2	.	14	2	3	.	.
